# In PubChem BioAssay AID1274 (Emory University Molecular Libraries Screening Center, 2008):
# Out of some 220,000 compounds screened, about 1,100 (0.5%) were called active. Many of the other results were omitted from the sample, so actives are more common in it than they were. Values without a mark were called inactive.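 The calls were made as follows: active = inhibition above about 30% (limit read from the data); inactive = the rest.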
# Target: Neutrophil cytosol factor 1 (Homo sapiens) (UniProt P14598)
# Assay: p47phox/p22phox peptide binding inhibitors, primary screen, biochemical, uHTS, NADPH oxidase regulatory subunit (AID 1274);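 also: 0% = p47phox with labelled peptide and 100% = labelled peptide alone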
# Details: fluorescence polarization, 2 h, at 24.7 µM, stronger effect = higher value
# Neutrophil cytosol factor 1 (Homo sapiens), sequence (P14598 whole entry, looked up): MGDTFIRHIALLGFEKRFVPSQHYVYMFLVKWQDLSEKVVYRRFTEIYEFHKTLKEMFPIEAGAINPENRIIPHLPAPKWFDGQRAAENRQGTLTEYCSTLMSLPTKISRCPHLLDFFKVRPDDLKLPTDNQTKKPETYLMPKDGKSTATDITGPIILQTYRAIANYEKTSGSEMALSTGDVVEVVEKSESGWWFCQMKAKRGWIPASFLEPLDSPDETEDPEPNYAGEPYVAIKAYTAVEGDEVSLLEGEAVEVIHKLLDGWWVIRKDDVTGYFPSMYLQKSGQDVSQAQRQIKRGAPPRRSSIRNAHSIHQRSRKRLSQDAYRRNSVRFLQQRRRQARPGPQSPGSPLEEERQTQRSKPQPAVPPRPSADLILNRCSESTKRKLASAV
row,SMILES,inhibition
1,CC(C)OCCCNc1ncnc2c1[nH]c1ccc(F)cc12,-10.6%
2,O=C(Cc1c(F)cccc1Cl)Nc1ncc([N+](=O)[O-])s1,-2.51%
3,OC(CNCc1ccc2c(c1)OCO2)COc1ccccc1 (configuration not stated),-9.52%
4,CN(C)c1nc(=Nc2cccc(Cl)c2)ss1,-21.8%
5,CCOC(=O)Cn1c(=O)oc2cc(S(=O)(=O)NCC3CCCO3)ccc21 (configuration not stated),-8.76%
6,O=C(CSc1ccc([N+](=O)[O-])cn1)Nc1ccc(N2CCOCC2)cc1,2.81%
7,CCCNC(=S)N1CCCC(c2nc3ccccc3[nH]2)C1 (configuration not stated),-3.87%
8,Cn1cnnc1SCC(=O)Nc1ccc(N2CCOCC2)cc1,50% (active)
9,CCOC(=O)c1ccc(S(=O)(=O)N(CCO)Cc2cc3cc(OC)c(OC)cc3[nH]c2=O)cc1,-9.36%
10,COc1ccc(SCCN2CCN(CC(C)C)CCC2=O)cc1,-5.09%
11,O=[N+]([O-])c1ccccc1NCc1ccc(Cl)cc1,10.1%
12,O=C(Nc1cccc(NC(=O)c2ccco2)c1)c1cnccn1,-22.1%
13,Cc1ccc(S(=O)(=O)N(CC(=O)NN=C2CCN(C)CC2)c2ccc(F)cc2)cc1,37.2% (active)
14,Cc1ccc2[nH]c3c(=O)n(Cc4ccccn4)cnc3c2c1,-18.3%
15,CCNC(=O)CN(c1ccc(C)cc1)S(=O)(=O)c1ccc(SC)cc1,-7.61%
16,COC(=O)Cc1c(O)ccn(Cc2cccc(C(F)(F)F)c2)c1=O,-10.6%
17,COc1ccc(F)cc1S(=O)(=O)N1CCCCC1,-2.33%
18,Cn1c(C(=O)O)ccc1S(=O)(=O)N(Cc1ccccc1)Cc1ccccc1,0.4%
19,CN1/C(=C\C(=O)c2cccnc2Cl)C(C)(C)c2ccccc21,-37.8%
20,Cc1ccc(Nc2nc(Cl)c(C=O)s2)cc1,-45%
21,O=C(COc1ccc2oc3c(c2c1)CCCC3)Nc1ccccn1,178% (active)

row,SMILES,inhibition
1,CCn1c(SCC(=O)N/N=C/c2ccncc2)nc2ccccc21,3.59%
2,OC(CN1C2=NCCCN2c2ccccc21)c1ccc(Br)cc1 (configuration not stated),-5.7%
3,Cc1ccc(Cc2c(C)nc3nc(SCC(=O)NCCN4CCOCC4)nn3c2C)cc1,2.55%
4,O=C(CSC(=S)N1CCCCC1)c1c(F)cccc1F,-20.4%
5,CC(C)N1CCC(N2CCN(Cc3cccnc3)CC2CCO)CC1 (configuration not stated),-4.11%
6,Cc1ccc(-c2cc(C(=O)NCc3cn(C)nc3C)c3cc(Br)ccc3n2)cc1,31.9% (active)
7,O=C(O)COc1ccc(-c2nccc(-c3cccs3)n2)cc1,-0.51%
8,CC(C)N(C(=O)Cn1cc(SCC(=O)N2CCCC2)c2ccccc21)C(C)C,-1.84%
9,Cc1c(C)c(C)c2[nH]c(=S)[nH]c2c1C,-7.18%
10,Cc1cccc(C)c1NC(=O)C1(N(C(=O)c2ccccn2)c2ccc(O)cc2)CCCCC1,-4.76%
11,CC(=O)NC(CC(=O)Nc1nccs1)c1ccccc1 (configuration not stated),1.69%
12,Cc1ccc(S(=O)(=O)NCC(C)NS(C)(=O)=O)cc1 (configuration not stated),4.29%
13,CCOC(=O)C1(O)CC(C)=NN1C(=O)c1cccc(Br)c1 (configuration not stated),-4.11%
14,Cc1ccnc(NS(=O)(=O)c2ccc(NC(=O)c3ccc(S(=O)(=O)N4CCOCC4)cc3)cc2)n1,-8.81%
15,Cc1ccccc1CSc1nnc(CCCCCNC(=O)OC(C)(C)C)o1,-9.1%
16,N#C/C(=C/c1ccc(N2CCCCC2)o1)C(=O)NCCc1c[nH]c2ccccc12,41.9% (active)
17,CCc1ccc[n+](-c2nc([O-])sc2C=O)c1,-6.22%
18,S=c1[nH]nc(NCCc2ccccc2)s1,35.4% (active)
19,CCOc1ccc2nc(C(=O)N3CCCC(C)C3)sc2c1 (configuration not stated),-1.85%
20,Cc1ccccc1Nc1scc(-c2ccc(Br)cc2)[n+]1-c1ccccc1C,-1.63%
21,CC(=O)NCCn1c(SCC(=O)Nc2ccc(C)cc2)nc2ccccc2c1=O,1.49%

row,SMILES,inhibition
1,COC(=O)c1sc(NC(=S)NC(=O)c2ccc(C)cc2)nc1C,-24.1%
2,COc1ccc2[nH]c3ccc(OC)cc3c2c1,-9.23%
3,Oc1ccc(CNc2ccccc2O)cc1,72.8% (active)
4,CCc1cc(Br)ccc1NC(=O)C1CCCO1 (configuration not stated),-3.52%
5,COCCCNC(=S)N1CCCC(c2nc3cc(C)c(C)cc3[nH]2)C1 (configuration not stated),33.6% (active)
6,COc1ccccc1-n1ccnc1SCC(=O)NC(C)(C)C,130% (active)
7,Cc1nc2ncnn2c(C)c1CCC(=O)N1CCN(C(=O)c2ccco2)CC1,2.67%
8,CCOc1cc(NC(=S)NCCCOC)c(OCC)cc1NC(=O)c1ccco1,-10.9%
9,O=C(Nc1ccc2c(c1)OCCO2)c1ccoc1,-11.2%
10,CCOC(=O)N1CCC(NC(=O)C(NS(=O)(=O)c2ccc3c(c2)CCN3C(=O)CC)C(C)C)CC1 (configuration not stated),2.67%
11,CN(C)C(=O)CSc1n[nH]c(-c2ccco2)n1,-9.79%
12,CC(C)CCN1NC2(CCC(C)CC2)NC1=S (configuration not stated),-4.38%
13,Cc1cc(C)c2nc(-c3ccco3)cc(C(=O)O)c2c1,-9.96%
14,COc1ccc2oc(-c3cccc(NC(=O)CSc4ccc(Cl)cc4)c3)nc2c1,152% (active)
15,O=C1N/C(=C/c2cccs2)C(=O)N1Cc1ccc(F)cc1,-8.47%
16,O=C(Nc1ccc2c(c1)OCCO2)c1cnccn1,161% (active)
17,Oc1ccc(N=Cc2c(O)ccc3ccccc23)cc1,-7.4%
18,Cc1cc(=O)[nH]c(SCC(=O)N2c3ccccc3CC2C)n1 (configuration not stated),42.8% (active)
19,COc1cccc2c1OCC(CN1CCN(C3CCCCC3)C(CCO)C1)=C2 (configuration not stated),-0.19%
20,CN1CCN(S(=O)(=O)c2ccc(NC(=S)NC(=O)C3CC3)cc2)CC1,5.87%
